“And” between values parts separate entries of the source, which are not always exact repeats. Identical values can stand only once. This is part of a sample that, as a whole, favours compounds with a hit. Of some 83,000 tested, about 20% had one in any assay.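 Method: cells in 96-well plates; compound added at one concentration; 48 h incubation; percent growth measured; values under 10 scored active.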 The source made the active and inactive calls.
What was measured:
Assay in all cases: NCI-60 one-dose screen, 48 h (100 = growth as untreated, 0 = no growth, -100 = all killed)
SNB-75 CNS = conditions: 10 µM unless noted
SNB-19 CNS = conditions: 10 µM unless noted
U251 CNS = conditions: 10 µM unless noted
PC-3 prostate = conditions: 10 µM unless noted
SK-MEL-5 melanoma = conditions: 10 µM unless noted
UACC-62 melanoma = system: UACC-62 melanoma
LOX IMVI melanoma = conditions: 10 µM unless noted
EKVX NSCLC = conditions: 10 µM unless noted
SN12C renal = conditions: 10 µM unless noted
SK-MEL-28 melanoma = conditions: 10 µM

Compound | growth (SNB-75 CNS) | growth (SNB-19 CNS) | growth (U251 CNS) | growth (PC-3 prostate) | growth (SK-MEL-5 melanoma) | growth (UACC-62 melanoma; 10 µM) | growth (LOX IMVI melanoma) | growth (EKVX NSCLC) | growth (SN12C renal) | growth (SK-MEL-28 melanoma) | growth (UACC-62 melanoma; 100 µM)
COC1CC(CC2CCC(C)C(C(C)C(=O)O)O2)OC2(OC(C)(C3CCC(C)(C4OC(C5OC(O)(CO)C(C)CC5C)CC4C)O3)CC2C)C1C (stereo not drawn) | -60.6% (active) | -2.87% (active) | 3.01% (active) | 5.39% (active) | -96.3% (active) | -98.8% (active) | 11.3% (inactive) | 19.1% (inactive) | 17.1% (inactive) | – | –
COc1ccccc1/C=C(/C)[N+](=O)[O-] | 68.3% (inactive) and 85% (inactive) | 73.9% (inactive) and 107% (inactive) | 83% (inactive) and 98.7% (inactive) | 90.3% (inactive) and 84.7% (inactive) | 80.3% (inactive) and 102% (inactive) | 58.1% (inactive) and 103% (inactive) | 22.2% (inactive) and 92.2% (inactive) | 90.8% (inactive) and 98.4% (inactive) | 32.9% (inactive) and 99.3% (inactive) | 83.3% (inactive) and 116% (inactive) | –
CC(=O)O[C@H]1C[C@@H]2OC3C=C(C)CCC3(C)[C@@]1(C)[C@@]21CO1 (stereo partly drawn) | 11.2% (inactive) and -18.3% (active) | -0.212% (active) and 0.0305% (active) | -8.47% (active) and -17.4% (active) | -2.24% (active) and -4.21% (active) | -47.8% (active) and -66.8% (active) | -16.6% (active) and -10.1% (active) | -58.9% (active) and -21.5% (active) | -13.7% (active) and -15.6% (active) | -9.69% (active) and 0.846% (active) | -24.3% (active) and -29.8% (active) | –
CO[C@H](/C(C)=C/C=C/C(C)=C/c1coc(C)n1)[C@H](C)[C@H]1C[C@@H](O)[C@@]2(C)O[C@H]2/C=C/[C@@H](C)[C@@H]2C[C@@H](CC(=O)O2)C[C@H]2O[C@@H]2C(=O)O1 | -46.7% (active) | 21.2% (inactive) | 3.46% (active) | -14.4% (active) | -18.7% (active) | 8.74% (active) | 13.1% (inactive) | 39.6% (inactive) | 48.7% (inactive) | – | –
CCC(=O)OC1CCn2c1nc1c2C(=O)C(C)=C(N2CC2)C1=O (stereo not drawn) | -87% (active) | 1.12% (active) | -24.2% (active) | 8.58% (active) | -98% (active) | -67.8% (active) | -75.7% (active) | 8.46% (active) | -43.9% (active) | -42.1% (active) | –
CC1=C2C(=O)[C@H]3[C@@H](CC=C4C[C@@H](O)CC[C@@]43C)[C@@H]2CC[C@]12O[C@@H]1C[C@H](C)CN[C@H]1[C@H]2C | 68.6% (inactive) | 106% (inactive) | 107% (inactive) | – | 96.8% (inactive) | 112% (inactive) | 96.4% (inactive) | 94.3% (inactive) | 102% (inactive) | 118% (inactive) | –
NCCc1ccc(OCc2ccccc2)c(OCc2ccccc2)c1 | 63.9% (inactive) | 94.5% (inactive) | 44.3% (inactive) | 74.1% (inactive) | 89.3% (inactive) | 95.9% (inactive) | 63.2% (inactive) | – | 86.6% (inactive) | 97.3% (inactive) | –
CC[C@@]1(O)C(=O)OCc2c1cc1n(c2=O)Cc2cc3ccccc3nc2-1 | -41.8% (active) | -0.517% (active) | -31.6% (active) | -22.3% (active) | -83.9% (active) | -49.1% (active) | -62.4% (active) | 13.5% (inactive) | 13.5% (inactive) | – | –
CC[C@@]1(O)C[C@H](OC2CC(N(C)C)C(O)C(C)O2)c2c(O)c3c(c(O)c2[C@H]1OC1CC(N(C)C)C(O)C(C)O1)C(=O)c1cccc(O)c1C3=O (stereo partly drawn) | -94.6% (active) | 5.62% (active) | -21.9% (active) | -61.8% (active) | -89% (active) | -63.2% (active) | -36.2% (active) | 4.27% (active) | 11.4% (inactive) | – | –
CC[C@@]1(O)C[C@H](OC2CC(N(C)C)C(OC3CC(O)C(OC4CCC(=O)C(C)O4)C(C)O3)C(C)O2)c2c(cc3c(c2O)C(=O)c2c(O)ccc(O)c2C3=O)[C@H]1C(=O)OC (stereo partly drawn) | -37.1% (active) | 25.7% (inactive) | -38.3% (active) | -24.5% (active) | -24.9% (active) | -72.9% (active) | -68.8% (active) | 17.6% (inactive) | 24.3% (inactive) | – | –
CCOC(=O)C(NC(=O)C(Cc1ccc(N(CCCl)CCCl)cc1)NC(C)=O)C(C)C (stereo not drawn) | 85.9% (inactive) | 90.6% (inactive) | 73.7% (inactive) | 67.4% (inactive) | 97.7% (inactive) | 83.1% (inactive) | 66.1% (inactive) | 97.6% (inactive) | 76.2% (inactive) | 101% (inactive) | –
COc1ccc(OC)c(/C=C/[N+](=O)[O-])c1 | 33.7% (inactive) | 41.8% (inactive) | -27.2% (active) | -29.4% (active) | -16.2% (active) | -22.3% (active) | -48.5% (active) | 67.7% (inactive) | 15.9% (inactive) | -20% (active) | –
O=C1c2ccccc2C(=O)C(Cl)C1Cl (stereo not drawn) | 54% (inactive) | 69.5% (inactive) | 83% (inactive) | 71.8% (inactive) | 86.3% (inactive) | 70.9% (inactive) | – | -79.6% (active) | 71.4% (inactive) | 87.9% (inactive) | –
COc1cccc2c1cc([N+](=O)[O-])c1c(C(=O)O)cc3c(c12)OCO3 | 79.4% (inactive) and 106% (inactive) | 79.3% (inactive) and 97.7% (inactive) | 60.2% (inactive) and 96.7% (inactive) | 77.3% (inactive) and 73.7% (inactive) | 78.9% (inactive) and 104% (inactive) | 84.3% (inactive) and 96.5% (inactive) | 70.4% (inactive) and 99.2% (inactive) | 84.3% (inactive) and 111% (inactive) | 65.1% (inactive) and 113% (inactive) | 99.8% (inactive) | -19.4% (active) and 0.694% (active)
Oc1cccc2cccnc12 | 101% (inactive) and 106% (inactive) and 89.6% (inactive) | 95.1% (inactive) and 108% (inactive) and 102% (inactive) | 72.3% (inactive) and 99.1% (inactive) and 106% (inactive) | 86.9% (inactive) and 97.3% (inactive) and 92.3% (inactive) | 97.2% (inactive) and 99.9% (inactive) and 110% (inactive) | 97.2% (inactive) and 94.1% (inactive) | 71.9% (inactive) and 99.1% (inactive) and 107% (inactive) | 93% (inactive) and 110% (inactive) and 103% (inactive) | 89.6% (inactive) and 103% (inactive) and 99.6% (inactive) | 97.2% (inactive) and 107% (inactive) and 106% (inactive) | –
